# Test results: PubChem BioAssay (NCI)
# About 83,000 compounds went through this panel and 20% of them were active in at least one assay; those are over-represented in the sample as a whole.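 A percent growth of 40 corresponds to 60% growth inhibition; 0 means no net growth; -100 means all cells died. Active threshold: below 10.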 Values without a mark were called inactive. Activity calls are given as the source filed them.
# Key:
# Experiment in all cases: NCI-60 one-dose screen, 48 h (100 = growth as untreated, 0 = no growth, -100 = all killed)
# Settings in all cases: 10 µM
# [1] = test system: NCI-H23 lung
# [2] = test system: NCI-H226 lung
# [3] = test system: NCI-H322M lung
# [4] = test system: HOP-62 NSCLC
# [5] = test system: NCI-H460 lung
# [6] = test system: HOP-92 NSCLC
# [7] = test system: NCI-H522 lung
# [8] = test system: A549/ATCC NSCLC
# [9] = test system: 786-0 renal
# [10] = test system: COLO 205 colon
SMILES,growth [1],growth [2],growth [3],growth [4],growth [5],growth [6],growth [7],growth [8],growth [9],growth [10]
Cc1ccc(/C=C(\C#N)n2nnc3c(F)cccc32)cc1,14.7%,16.8%,10.1%,17.8%,3.45% (active),-4.81% (active),1.65% (active),-3% (active),38.5%,-70.6% (active)
O=C(Nc1cccc(C(F)(F)F)c1)c1cncc(C#Cc2cnc3cccnn23)c1,12.7%,27.1%,71.6%,33.7%,70.7%,7.14% (active),54.9%,63%,40.1%,82.3%
N#Cc1c(-c2ccc(F)cc2)nc(SCc2ccc([N+](=O)[O-])cc2)nc1N1CCOCC1,74.8%,23.8%,82.7%,34.7%,77.4%,36.7%,41.3%,63.4%,30.2%,90.9%
O=C(c1ccc(Cl)cc1)C1[C@H](c2ccccc2Br)[C@@H](c2ccccc2)NC12C(=O)Nc1ccccc12 (stereo not given in full),6.15% (active),21.9%,42.1%,43.6%,0.679% (active),14%,-3.71% (active),20.4%,16.3%,-42.4% (active)
Cc1ccn2c(C(=O)c3ccc(Br)cc3)cc(-c3cc(-c4ccc(N(C)C)cc4)c(C#N)c(N)n3)c2c1,27.6%,60.5%,41%,78.8%,54.4%,31.2%,45.3%,70.2%,40.9%,47.5%
CC(C)Sc1nc(NC2CC2)c(C#N)c(-c2ccccc2)n1,75.5%,22.4%,77.4%,33.9%,75.1%,58.4%,60.9%,48.6%,28.5%,90.5%
COc1ccc(OC)c(/C=N/NC(=O)c2ccc3nc(-c4ccc(Cl)cc4)[nH]c3c2)c1,66.1%,64.3%,71.1%,81.6%,82.5%,63.4%,59.1%,91.2%,73.4%,81.7%
Cc1cc2c(c(O)c1Br)-c1ncoc1C(=O)[C@]1(C)CC[C@H](C(C)C)[C@H]21,36.8%,38.5%,65.7%,38%,18.4%,35.4%,-20.6% (active),16.5%,66.5%,-15.9% (active)
Cc1ccc(/C=C/C(=O)c2ccc(S(=O)(=O)NCCNc3nc(Nc4ccc(F)cc4)nc(N(C)C)n3)cc2)cc1,36.5%,-1.6% (active),48.5%,56.2%,0.319% (active),-18.2% (active),71.3%,41.3%,-32% (active),35.4%
CCOc1ccc(Nc2nc3ccccc3nc2Nc2ccc(OCC)cc2)cc1,55.2%,85.6%,71.3%,64.9%,17.2%,27.6%,55.9%,41.3%,32.1%,95.9%
Cc1noc2c(Cc3ccc([N+](=O)[O-])cc3)nn(CC(=O)N/N=C/c3ccc(Br)cc3)c(=O)c12,87.7%,67.7%,104%,72.4%,81.5%,50.6%,98.6%,65.1%,4.46% (active),119%
CC(=O)c1cc(C(=O)c2ccc3c(c2)NC(=O)CO3)n2ccc3ccccc3c12,58.3%,62.3%,87.8%,74.1%,63.8%,97.7%,71.6%,29.8%,51.7%,91.9%
COc1ccc(-c2nc(S(=O)(=O)c3ccccc3)c(S(C)(=O)=O)o2)cc1,3.05% (active),74.5%,101%,96.7%,75.9%,-60.8% (active),-97.2% (active),88.7%,-16.9% (active),-85.6% (active)
CN1CCCN(Cc2ccc(C(=O)Nc3cccc(Nc4ccc5cc(O)ccc5n4)c3)cc2C(F)(F)F)CC1,68.8%,103%,89.1%,95.9%,27.7%,53.3%,80.3%,64.7%,8.41% (active),63.2%
CNCc1cccc2c1OCCCCCC[C@@](C)(O)CC1(CC1)S(=O)(=O)c1ccc(cc1)-c1cnc(N)c(n1)C(=O)N2,-95.4% (active),-75.7% (active),-96.8% (active),-84.3% (active),-74.8% (active),-67.8% (active),-87.2% (active),-79.5% (active),-82.9% (active),-89.9% (active)
O=C(N=Nc1c(O)[nH]c2ccc(Br)cc12)c1ccc2nc(-c3ccccc3)[nH]c2c1,-66.1% (active),-47.9% (active),-62.9% (active),-61.9% (active),-73.5% (active),-78.8% (active),-79% (active),-24.6% (active),-92.9% (active),-67.5% (active)
Cc1ccc(-c2ccc(SCC(=O)Nc3ccc(S(N)(=O)=O)cc3Br)nn2)cc1,27.3%,22.6%,36%,14.1%,8.44% (active),-31.6% (active),47.2%,15.8%,16.4%,33.1%
CCOC(=O)C1=C(N)N(c2ccccc2)C2=C(C(=O)CC(C)(C)C2)C1c1ccccc1OC (stereo not given),98.3%,101%,94%,102%,115%,114%,95.3%,103%,97.7%,128%
COc1ccc(/C=C/C(=O)c2ccc(N3CCN(C)CC3)cc2)c(C(F)(F)F)c1,28.2%,46.4%,76.5%,79.6%,11.2%,46.8%,52.8%,48.4%,41.6%,-64.6% (active)
Nc1nc(Nc2ccc(Cl)cc2)n(Cc2cccc(Br)c2)n1,-37.9% (active),-12.6% (active),11.8%,-30.4% (active),-65.9% (active),-49.5% (active),-46.2% (active),8.74% (active),-46.8% (active),-68.8% (active)
O=c1oc2ccc(-c3ccc(F)cc3F)cc2c(=O)n1-c1ccc(F)cc1,-27.8% (active),-6.57% (active),1.43% (active),-20.9% (active),2.62% (active),-23.8% (active),-7.06% (active),17.8%,8.17% (active),83.2%
O=C1Nc2ccc(F)cc2/C1=C/c1cccc(OCc2ccccn2)c1,58.3%,49.9%,77%,78.9%,36.5%,26.5%,-14.1% (active),77.4%,56%,98.8%
COc1cccc(/C=N/NC(=O)c2ccc3nc(-c4ccc(Cl)cc4)[nH]c3c2)c1O,-95.2% (active),-85.8% (active),-81.6% (active),-91.9% (active),-84.4% (active),-85.2% (active),-83% (active),-76.8% (active),-90.3% (active),-88.8% (active)
O=C(CS(=O)(=O)c1oc(-c2ccc(Cl)cc2)nc1S(=O)(=O)c1ccccc1)N1CCCC1,17.1%,71.9%,83.9%,93.5%,73.3%,-73% (active),-89.3% (active),79.1%,-44.3% (active),-91% (active)
COc1ccc(-c2cc(-c3cc(C(=O)c4ccccc4)n4ccc(C)cc34)nc(N)c2C#N)cc1,55%,36.4%,83.7%,29.7%,44.5%,-7.39% (active),71.5%,79.9%,13.5%,73%
CC1(c2ccccc2)NC(=O)N(CC(=O)Nc2ccc(C(=O)/C=C/c3ccc(Cl)cc3)cc2)C1=O (stereo not given),18.6%,-0.196% (active),51.1%,35.6%,21.5%,-10.4% (active),41.4%,6.84% (active),-21.5% (active),-24.4% (active)
